# According to PubChem BioAssay (EPA / NIEHS):
# Records with an inconclusive call do not appear. Active and inactive are the calls of the source. How the source made its calls, unless noted: active means hit-call score of the fitted dose curve at least 0.9, where 1 is the maximum; inconclusive means response in the unintended direction; inactive means score below 0.9.
# Assays:
# [1] = STM_H9_OrnithineISnorm_perc: Stemina devTOX quickPredict H9 human embryonic stem cell (hESC)-based Assay for Ornithine (ORN) Metabolite Biomarker, Normalized (AID 2283712; active means hit-call score of the fitted dose curve at least 0.9, where 1 is the maximum; inactive means score below 0.9;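 further: ornithine released into spent medium during last day measured by mass spectrometry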)
# Outline: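 Metabolite endpoint from spent media of pluripotent H9 cells treated 72 h with daily re-feeding; ornithine measured by UPLC-HRMS against its 13C spike-in and referenced to the median 0.1% DMSO vehicle response.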
# [2] = STM_H9_OrnCyssISnorm_ratio: Stemina devTOX quickPredict H9 human embryonic stem cell (hESC)-based Assay for Ornithine (ORN):Cystine (CYSS) Ratio (AID 2283714)
# Outline: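 H9 hESC, 72h, q24h re-dose; last-day media → acetonitrile deproteinization → UPLC-HRMS. ORN:CYSS ratio from isotope-normalized EIC areas, vs 0.1% DMSO; MTX references on each plate.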
# [3] = Tanguay_ZF_120hpf_ActivityScore_legacy: (Legacy) Oregon State University Tanguay Lab 120 Hour Post-fertilization zebrafish Assay Score for Activity (AID 2283742);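 on AC50: dechorionated Tropical 5D wild-type zebrafish embryos held singly per well; static exposure from 6 hpf until 120 hpf at 28 °C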
# Outline: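 In this whole-embryo screen, dechorionated zebrafish were exposed from 6 hpf until 120 hpf at 28C under a 0.64% DMSO vehicle. Developmental malformations and death were recorded by brightfield microscopy as binary endpoints.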
# [4] = CEETOX_H295R_MTT_cell_viability: Viability Assessment in the CeeTox HT-H295R MTT Assay (AID 2283718; active means hit-call score of the fitted dose curve at least 0.9, where 1 is the maximum; inactive means score below 0.9;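 on AC50: curve fitted both ways so AC50 may mark viability loss or gain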)
# Outline: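 H295R cells prestimulated 48 h with 10 uM forskolin, then exposed 48 h to test chemical (0.1% DMSO final). Viability by MTT (0.5 mg/ml, 4 h, 37 C), absorbance 570/650 nm; percent change versus DMSO, bidirectional fit.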
# [5] = tested on: Thyroperoxidase (TPO), gene 445522; assay: CCTE_Simmons_GUA_TPO: CCTE's Guaiacol Assay for Thyroperoxidase (TPO) Inhibition, Simmons Lab (AID 2283750)
# Outline: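 Porcine thyroid microsomes (25 ug) in 200mM potassium phosphate, preincubated 30 s at 37C with compound (8 concentrations, 5 nM–87.5 uM) and 35mM guaiacol; 1mM H2O2 starts reaction. Absorbance change at 450nm over first 80 s; loss of signal versus DMSO, three replicates.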
# [6] = biological target: Luciferin 4-monooxygenase (Photinus pyralis) (UniProt P08659); assay: CCTE_Simmons_QuantiLum_inhib_2: CCTE's Firefly Luciferase Inhibition Assay, Simmons Lab (AID 2283767);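 on AC50: potency for inhibitors that lower luciferase luminescence relative to DMSO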
# Chain of Luciferin 4-monooxygenase (Photinus pyralis) (P08659 whole entry, looked up): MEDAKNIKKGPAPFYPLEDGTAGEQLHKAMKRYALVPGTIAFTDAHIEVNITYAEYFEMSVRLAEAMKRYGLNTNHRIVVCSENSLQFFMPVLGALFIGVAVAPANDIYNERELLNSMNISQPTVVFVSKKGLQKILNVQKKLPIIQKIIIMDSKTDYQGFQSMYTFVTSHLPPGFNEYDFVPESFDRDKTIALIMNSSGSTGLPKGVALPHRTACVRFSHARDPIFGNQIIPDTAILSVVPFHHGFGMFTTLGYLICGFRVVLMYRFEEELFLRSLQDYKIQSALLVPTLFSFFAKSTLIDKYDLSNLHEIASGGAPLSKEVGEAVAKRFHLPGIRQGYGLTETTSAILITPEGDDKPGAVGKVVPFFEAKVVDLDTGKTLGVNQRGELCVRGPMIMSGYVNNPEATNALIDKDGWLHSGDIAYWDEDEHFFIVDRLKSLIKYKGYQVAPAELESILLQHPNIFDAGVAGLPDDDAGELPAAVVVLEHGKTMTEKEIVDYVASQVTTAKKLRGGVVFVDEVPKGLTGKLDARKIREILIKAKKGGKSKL
# Outline: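 Eight-point titrations of each chemical, 5 nM–87.5 uM final in 0.5% DMSO, were run in three biological replicates against recombinant luciferase for 30 min at 37C. Bioluminescence signal loss, read on reagent injection, gave the inhibition endpoint.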
# [7] = ACEA_AR_antagonist_AUC_viability: ACEA Biosciences xCELLigence Real-Time Cell Analysis on Androgen Receptor Antagonism for Viability (AID 2283776);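 further: 22Rv1 human prostate cancer cells growing on impedance electrode plates; area under impedance growth curve at 80 h after dosing as viability; hits lower the growth signal relative to DMSO meaning cytotoxicity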
# Outline: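 Real-time electrical impedance tracks 22Rv1 proliferation after continuous compound exposure (top 100 uM final, 1:4 steps, 8 concentrations). The 80 h area-under-curve serves as the cytotoxicity readout relative to DMSO.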
# [8] = ArunA_CellTiter_hNC: Viability Assessment in the ArunA Biomedical's Oris Neural Crest (hNC) Cell Migration Assay (AID 2283752)
# Outline: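 Cytotoxicity endpoint run alongside the migration assay: neural crest cells on Matrigel, 60,000 per well, preincubated 16 h at 37C, treated 72 h; CellTiter Aqueous One signal loss relative to DMSO.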
# [9] = ArunA_CellTiter_hNP: Viability Assessment in the ArunA Biomedical's Oris Neural Crest (hNC) Cell Migration Assay (AID 2283753)
# Outline: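 Viability read with CellTiter 96 Aqueous One after 72 h chemical exposure of human hNP1 neuroprogenitors, which were plated on Matrigel in LIF/bFGF medium 16 h beforehand. Endpoint fitted in positive direction relative to DMSO.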
# [10] = ArunA_Migration_hNP: ArunA Biomedical's Oris Neuroprogenitor (hNP) Cell Migration Assay (AID 2283754)
# Outline: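 Readout is calcein-AM fluorescence (ex494/em517) of cells migrating into the detection zone, relative to DMSO. hNP1 cells (H9-derived) grown on Matrigel behind stoppers 16 h, then stoppers pulled and chemical applied 72 h; cytochalasin D as control.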
# [11] = ArunA_Migration_hNC: ArunA Biomedical's Oris Neural Crest (hNC) Cell Migration Assay (AID 2283755)
# Outline: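 Calcein-AM fluorescence (ex494 nm/em 517 nm) in the stopper-defined detection zone quantifies migration of hNC cells after 72 h chemical exposure; 60,000 cells/well plated on Matrigel with LIF and bFGF, 16 h pre-incubation. DMSO baseline.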
# [12] = ArunA_NOG_NucleusCount: ArunA Biomedical's Neurite Outgrowth (NOG) Assay for Nucleus Count (AID 2283756)
# Outline: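 Viable neuron count, from Hoechst nuclei passing size and intensity gates, imaged at 20x on differentiated H9-derived human neurons. Exposure lasted 48 h from seeding; activity was scored relative to DMSO.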
# [13] = ArunA_NOG_NeuriteLength: ArunA Biomedical's Neurite Outgrowth (NOG) Assay for Neurite Length (AID 2283757)
# Outline: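 Total neurite length per neuron, from traced βIII-tubulin-labelled processes longer than 10 um on viable Hoechst-gated cells, was scored as decrease from DMSO. Cells were hESC (H9)-derived neurons given 48 h chemical exposure immediately after seeding.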
# [14] = ArunA_NOG_NeuritesPerNeuron: ArunA Biomedical's Neurite Outgrowth (NOG) Assay for Neurites Per Neuron (AID 2283758)
# Outline: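 Differentiated human H9-derived neurons exposed to chemicals for 48 h from seeding, then stained with Hoechst and βIII-tubulin/DyLight 488. Automated imaging counted neurites (processes >10 um) per valid neuron; loss of signal versus DMSO scored.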
# [15] = biological target: zebrafish Estrogen Receptor (ESR1), esr1 (gene 259252) (UniProt P57717); assay: ATG_zfER1_XSP1: Attagene TRANS-FACTORIAL Multi-Species (XSP1) HepG2 Assay for zebrafish Estrogen Receptor (ESR1) (AID 2283772)
# Chain of zebrafish Estrogen Receptor (ESR1), esr1 (gene 259252) (P57717 whole entry, looked up, the tested form may be a part): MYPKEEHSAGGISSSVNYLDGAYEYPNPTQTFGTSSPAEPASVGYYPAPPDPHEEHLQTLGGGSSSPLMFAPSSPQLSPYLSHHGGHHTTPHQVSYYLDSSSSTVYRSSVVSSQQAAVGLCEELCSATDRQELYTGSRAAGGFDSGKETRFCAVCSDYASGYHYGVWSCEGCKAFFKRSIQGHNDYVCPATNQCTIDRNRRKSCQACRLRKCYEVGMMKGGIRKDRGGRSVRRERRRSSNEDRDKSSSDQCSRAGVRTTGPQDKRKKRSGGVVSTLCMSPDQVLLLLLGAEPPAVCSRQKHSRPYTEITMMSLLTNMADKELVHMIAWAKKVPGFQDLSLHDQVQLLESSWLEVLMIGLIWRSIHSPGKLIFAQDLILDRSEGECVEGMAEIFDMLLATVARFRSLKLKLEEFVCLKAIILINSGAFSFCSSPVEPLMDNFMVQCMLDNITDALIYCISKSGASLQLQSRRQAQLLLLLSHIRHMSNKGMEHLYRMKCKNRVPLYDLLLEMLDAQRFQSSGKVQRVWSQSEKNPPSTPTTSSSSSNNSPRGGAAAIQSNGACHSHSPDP
# Outline: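 Transfect HepG2 with GAL4-UAS multi-reporter constructs; treat 24 h (medium carries 3 nM 6-alpha-fluorotestosterone); extract RNA, reverse-transcribe, PCR-amplify, FAM-label, digest with HpaI; resolve by capillary electrophoresis and compare against DMSO baseline.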
# [16] = ACEA_AR_agonist_AUC_viability: ACEA Biosciences xCELLigence Real-Time Cell Analysis on Androgen Receptor Agonism for Viability (AID 2283775);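 on AC50: viability read 80 hours after compound addition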
# Outline: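 Viability endpoint from xCELLigence impedance in 22Rv1 prostate cells at 80 h. Eight-point series, 100 uM maximum final.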
# [17] = ArunA_NOG_BranchPointsPerNeurite: ArunA Biomedical's Neurite Outgrowth (NOG) Assay for Branch Points Per Neurite (AID 2283759)
# Outline: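 Automated image analysis traced neurites (processes >10 um) from valid cell bodies after Hoechst and βIII-tubulin staining. hNN cells from H9 embryonic stem cells, 48 h exposure. Fitted bidirectionally against DMSO.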
smiles,measurement,setting,value
O=C1CN(N=Cc2ccc([N+](=O)[O-])o2)C(=O)N1,AC50,[1],7.42 µM (active)
same,AC50,[2],6.21 µM (active)
same,outcome,[3],inactive
C[C@@H](Oc1ccc(CNC(=O)c2cccnc2Oc2ccc3c(c2)OCO3)c(F)c1)C(=O)O,outcome,[4],inactive
same,outcome,[3],inactive
same,outcome,[5],inactive
same,outcome,[6],inactive
same,outcome,[7],inactive
CCN(CC)C(=S)SSC(=S)N(CC)CC,AC50,[1],0.32 µM (active)
same,AC50,[2],0.325 µM (active)
same,outcome,[4],inactive
same,AC50,[3],0.831 µM (active)
same,AC50,[8],8.19 µM (active)
same,AC50,[9],7.2 µM (active)
same,AC50,[10],0.405 µM (active)
same,AC50,[11],8.55 µM (active)
same,AC50,[12],18.4 µM (active)
same,AC50,[13],15.5 µM (active)
same,AC50,[14],14.5 µM (active)
same,outcome,[15],inactive
same,AC50,[16],25.8 µM (active)
same,AC50,[7],26 µM (active)
Nc1ccn([C@@H]2O[C@H](CO)[C@@H](O)[C@@H]2O)c(=O)n1,AC50,[1],0.235 µM (active)
same,AC50,[2],0.203 µM (active)
same,AC50,[4],1.43 µM (active)
same,outcome,[3],inactive
same,AC50,[16],1.22 µM (active)
same,AC50,[7],0.88 µM (active)
Cc1ncc([C@@H](CCCCCCc2ccc3c(n2)NCCC3)CC(=O)O)cn1,outcome,[1],inactive
same,AC50,[2],0.0104 µM (active)
same,outcome,[4],inactive
same,outcome,[3],inactive
same,AC50,[16],0.00386 µM (active)
same,AC50,[7],0.00579 µM (active)
Cn1cc[nH]c1=S,outcome,[1],inactive
same,outcome,[10],inactive
same,outcome,[11],inactive
same,AC50,[12],5.5 µM (active)
same,AC50,[13],6.43 µM (active)
same,AC50,[14],5.75 µM (active)
same,AC50,[17],7.98 µM (active)
same,outcome,[6],inactive
same,outcome,[7],inactive
c1ccc2c(c1)-c1cccc3c1c-2cc1ccccc13,outcome,[4],inactive
same,outcome,[3],inactive
same,AC50,[16],36.5 µM (active)
same,AC50,[7],4.1 µM (active)
CCCC(CCC)C(=O)O,AC50,[1],334 µM (active)
same,AC50,[2],293 µM (active)
same,outcome,[3],inactive
same,outcome,[8],inactive
same,outcome,[9],inactive
same,AC50,[12],82.6 µM (active)
same,AC50,[13],77.4 µM (active)
same,AC50,[14],91.1 µM (active)
same,AC50,[17],69.6 µM (active)
same,outcome,[16],inactive
same,AC50,[7],50 µM (active)
CCOc1ccc2[nH]cc(C(=O)NCc3ccccc3)c(=O)c2n1,outcome,[4],inactive
same,AC50,[16],26.1 µM (active)
same,AC50,[7],35.9 µM (active)
CCCOc1ccc(S(=O)(=O)N2CCN(CC)CC2)cc1-c1nc2c(CC)n(Cc3ccccn3)nc2c(=O)[nH]1,outcome,[4],inactive
same,outcome,[3],inactive
same,outcome,[16],inactive
same,outcome,[7],inactive
CCCCC(CC)C(=O)OCCOCCOCCOC(=O)C(CC)CCCC (stereo not given),outcome,[4],inactive
same,outcome,[3],inactive
same,AC50,[16],50 µM (active)
same,AC50,[7],50 µM (active)
O=S(=O)(O)c1ccc(N=Nc2c(O)ccc3cc(S(=O)(=O)O)ccc23)cc1,outcome,[4],inactive
same,outcome,[3],inactive
same,outcome,[16],inactive
CCCCCCCCCC,outcome,[1],inactive
same,outcome,[3],inactive
same,outcome,[8],inactive
same,outcome,[11],inactive
same,outcome,[12],inactive
O=C(O)[C@H](O)[C@@H](O)C(=O)O,outcome,[16],inactive
same,outcome,[7],inactive
OC[C@H]1O[C@@](CO)(O[C@H]2O[C@H](CO)[C@@H](O)[C@H](O)[C@H]2O)[C@@H](O)[C@@H]1O,outcome,[3],inactive
same,outcome,[7],inactive
CC(=O)c1ccccc1,outcome,[3],inactive
same,outcome,[16],inactive
same,outcome,[7],inactive
OCC(CO)(CO)CO,outcome,[3],inactive
same,outcome,[16],inactive
O=C(NO)C1(NS(=O)(=O)c2ccc(Oc3ccc(F)cc3)cc2)CCOCC1,outcome,[3],inactive
same,outcome,[6],inactive
same,AC50,[16],38.5 µM (active)
same,AC50,[7],50 µM (active)
O=C(O)c1cccc(C(=O)O)c1,outcome,[3],inactive
same,outcome,[16],inactive
same,outcome,[7],inactive
CC(C)CCCCCCOC(=O)C1CCCCC1C(=O)OCCCCCCC(C)C (stereo not given),outcome,[3],inactive
same,outcome,[16],inactive
CCc1cccc(CC)c1N,outcome,[3],inactive
same,AC50,[16],50 µM (active)
same,AC50,[7],9.94 µM (active)
CCCCCCCC/C=C\CCCCCCCC(=O)OC[C@@H](O)[C@H]1OC[C@H](O)[C@H]1O,outcome,[3],inactive
same,outcome,[16],inactive
CCCCCCCCCCCCCCCCOS(=O)(=O)O,outcome,[3],inactive
same,outcome,[6],inactive
same,AC50,[16],38.3 µM (active)
same,AC50,[7],43.8 µM (active)
CCCCCCOC(=O)CC(CC(=O)OCCCCCC)(OC(=O)CCC)C(=O)OCCCCCC,outcome,[3],inactive
same,outcome,[16],inactive
same,outcome,[7],inactive
O=C(O)c1ccc2c(c1)nc(C(=O)NC1CCN(C3CC3)CC1)n2Cc1cc(-c2ccc(Cl)s2)on1,outcome,[3],inactive
same,AC50,[16],18.6 µM (active)
same,AC50,[7],15.8 µM (active)
O=C(O)c1cccc(C[C@@H]2COc3ccc(OCc4nc5cc(F)ccc5s4)cc3[C@@H]2O)c1,AC50,[3],37.3 µM (active)
same,outcome,[16],inactive
same,outcome,[7],inactive
NC(=O)N(O)[C@@H]1COc2cc(OCc3ccccc3)ccc21,outcome,[3],inactive
same,AC50,[6],2.1 µM (active)
same,outcome,[16],inactive
O=C(O)CO,outcome,[16],inactive
same,outcome,[7],inactive
CCc1ccc(O)c(C(C)(C)C)c1,outcome,[3],inactive
same,outcome,[6],inactive
same,AC50,[16],66.1 µM (active)
same,AC50,[7],70.5 µM (active)
OC[C@H]1O[C@@H]2O[C@H]3[C@H](O)[C@@H](O)[C@@H](O[C@H]4[C@H](O)[C@@H](O)[C@@H](O[C@H]5[C@H](O)[C@@H](O)[C@@H](O[C@H]6[C@H](O)[C@@H](O)[C@@H](O[C@H]7[C@H](O)[C@@H](O)[C@@H](O[C@H]1[C@H](O)[C@H]2O)O[C@@H]7CO)O[C@@H]6CO)O[C@@H]5CO)O[C@@H]4CO)O[C@@H]3CO,outcome,[3],inactive
same,outcome,[16],inactive
same,outcome,[7],inactive
